Results with a measured potency or affinity are listed apart. Results filed as inconclusive are left out. Calls of active or inactive are those of the source.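 How the source made its calls: active means fitted half-maximal concentration no higher than twice the top tested dose, in every repeat run; inconclusive means repeat runs disagree, poor fit, or flat partial inhibition; inactive means the rest.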

In the experiment the target is Endoplasmic reticulum aminopeptidase 1 (Homo sapiens) (UniProt Q9NZ08). Nature of the experiment: ERAP1 aminopeptidase inhibitors, dose response, biochemical, cherry-pick, set 2, plate reader (AID 743314). Conditions: Recombinant ERAP1, Leu-AMC fluorescence, 60 min; series mostly up to 11 µM.
Endoplasmic reticulum aminopeptidase 1 (Homo sapiens), sequence (Q9NZ08 whole entry, looked up): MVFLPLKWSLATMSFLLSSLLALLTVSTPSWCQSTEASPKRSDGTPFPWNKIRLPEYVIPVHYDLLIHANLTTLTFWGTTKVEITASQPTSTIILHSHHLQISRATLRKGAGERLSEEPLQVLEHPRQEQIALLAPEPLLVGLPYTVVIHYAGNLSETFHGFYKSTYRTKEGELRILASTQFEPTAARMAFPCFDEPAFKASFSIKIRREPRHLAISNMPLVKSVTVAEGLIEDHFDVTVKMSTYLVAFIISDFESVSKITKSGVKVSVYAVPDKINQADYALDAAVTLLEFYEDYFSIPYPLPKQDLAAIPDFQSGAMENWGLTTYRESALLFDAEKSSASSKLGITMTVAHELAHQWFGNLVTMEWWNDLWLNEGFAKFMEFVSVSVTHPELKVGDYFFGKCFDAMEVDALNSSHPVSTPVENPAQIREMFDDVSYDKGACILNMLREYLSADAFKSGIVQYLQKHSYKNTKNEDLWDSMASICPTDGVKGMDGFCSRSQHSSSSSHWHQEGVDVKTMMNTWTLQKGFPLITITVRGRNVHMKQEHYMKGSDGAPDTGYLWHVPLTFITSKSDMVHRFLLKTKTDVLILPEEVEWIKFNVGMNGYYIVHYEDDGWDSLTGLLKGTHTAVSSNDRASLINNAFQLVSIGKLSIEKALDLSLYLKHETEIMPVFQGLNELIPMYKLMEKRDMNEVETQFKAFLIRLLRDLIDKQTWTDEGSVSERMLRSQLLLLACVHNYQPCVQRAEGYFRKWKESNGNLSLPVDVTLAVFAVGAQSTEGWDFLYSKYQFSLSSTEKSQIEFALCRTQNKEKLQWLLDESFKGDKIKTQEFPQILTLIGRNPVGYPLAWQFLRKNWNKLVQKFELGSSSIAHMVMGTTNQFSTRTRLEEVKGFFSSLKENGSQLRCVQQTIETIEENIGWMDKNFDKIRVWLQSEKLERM
Consider `N=c1c(S(=O)(=O)c2ccccc2)cc2c(=O)n3ccccc3nc2n1CCCN1CCOCC1`, for which the result was inactive.
`N#Cc1c(NC(=O)c2cccc(S(=O)(=O)Nc3ccc(C(=O)O)cc3)c2)sc2c1CCCC2`: the outcome was inactive.
The result for `O=C(O)c1cccc(NC(=O)c2ccccc2NC(=O)c2cccc([N+](=O)[O-])c2)c1` reads “inactive”; that for `CCOc1ccc(NC(=O)C2CCCN2C(=O)Oc2ccccc2)cc1` (stereo not given), “inactive”.
`Cn1c(CCC(=O)Nc2cc(S(C)(=O)=O)ccc2Cl)nc2cc(S(=O)(=O)N3CCOCC3)ccc21`: the result was inactive.

The record behind these values is PubChem BioAssay AID743314 (Broad Institute, 2014).
